{
  "source": "PubChem BioAssay (NCI)",
  "note": "About 83,000 compounds went through this panel and 20% of them were active in at least one assay; those are over-represented in the sample as a whole.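 Each cell line was grown in a 96-well plate and treated with one concentration of compound for 48 hours. Values below 10 were considered active.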 A number with no mark means an inactive call. Activity calls are given as the source filed them.",
  "data": [
    {"system": "SK-MEL-2 melanoma", "assay": "NCI-60 one-dose screen, 48 h (100 = growth as untreated, 0 = no growth, -100 = all killed)", "settings": "10 µM unless noted", "values": [
      {"smiles": "COc1cc(/C=C2\\CN(S(=O)(=O)c3ccccc3)C/C(=C\\c3cc(CN4CCCCC4)c(O)c(OC)c3)C2=O)cc(CN2CCCCC2)c1O", "growth": "104%"},
      {"smiles": "O=C(N/N=C/c1cc(Cl)ccc1O)c1ccccc1Nc1ccnc(C(F)(F)F)c1", "growth": "90.7%"},
      {"smiles": "COc1cc(OC)c(C(=O)C(CN(C)C)CN(C)C)cc1OC", "growth": "105%"},
      {"smiles": "CCOc1cccc(/C=N/NC(=O)c2cccc(Nc3ccnc(C(F)(F)F)c3)c2)c1O", "growth": "58.7%"},
      {"smiles": "O=C1/C(=C/c2ccc(O)c(O)c2)COc2ccc(-c3ccccc3)cc21", "growth": "59%"},
      {"smiles": "CCN1C(=O)N(CC)C2C1NC(=S)N2/N=C/c1ccc(OC)cc1", "note": "(stereo unspecified)", "growth": "65%"},
      {"smiles": "Cc1ccc2c(=O)cc(C(=O)Nc3sc4c(c3C(=O)NCc3cccnc3)CCCC4)oc2c1C", "growth": "109%"},
      {"smiles": "CCOC(=O)CC1CSC(Nc2ccccc2)=N1", "note": "(stereo unspecified)", "growth": "97.4%"},
      {"smiles": "Nn1c(=O)c(=O)[nH]c2c(cnn2-c2ccccc2)c1=O", "growth": "122%"},
      {"smiles": "Nc1[nH]n2cc(-c3ccc(F)cc3)nc2c1N=Nc1ccc(S(N)(=O)=O)cc1", "growth": "70.1%"},
      {"smiles": "Cn1cc(-c2csc(-c3c[nH]c4ccc(F)cc34)n2)c2ccnc(Cl)c21", "growth": "104%"},
      {"smiles": "Cc1nc2c(c(=O)[nH]1)C(c1ccccc1)c1ccc3ccccc3c1O2", "note": "(stereo unspecified)", "growth": "16.5%"},
      {"smiles": "C=C(C)[C@@H]1CC[C@]2(C(N)=O)CC[C@]3(C)[C@H](CC[C@@H]4[C@@]5(C)CC[C@H](OCCC#N)C(C)(C)[C@@H]5CC[C@]43C)[C@@H]12", "growth": "92.5%"},
      {"smiles": "N#Cc1c(Nc2ccc(N3CCOCC3)cc2)nc(SCC(=O)c2ccc(Br)cc2)nc1-c1ccccc1", "growth": "94.4%"},
      {"smiles": "O=C(NNC(=O)c1ccc(NC(=O)c2ccccn2)cc1)Nc1ccc2ccccc2c1", "growth": "114%"},
      {"smiles": "CC(=O)OC[C@]12CC[C@@H]([C@@H](C)c3nnc(-c4ccncc4)o3)[C@@H]1[C@H]1CC[C@@H]3[C@@]4(C)CC[C@H](OC(C)=O)C(C)(C)[C@@H]4CC[C@@]3(C)[C@]1(C)CC2", "growth": "82.3%"},
      {"smiles": "CCN(CC)Cc1cc(Nc2ccnc3cc(Cl)ccc23)ccc1O", "growth": "111%"},
      {"smiles": "COc1ccc(/C=C/C(c2cc(OC)c(OC)c(OC)c2)n2cncn2)cc1", "note": "(stereo unspecified)", "growth": "12.9%"},
      {"smiles": "Cc1ccc(C)c2c(C)c(C(=O)Nc3cccc(-n4cccn4)c3)oc12", "growth": "66.3% [50 µM]"},
      {"smiles": "COc1ccc(/C=C/C(c2cc(OC)c(OC)c(OC)c2)n2ccnc2)cc1O", "note": "(stereo unspecified)", "growth": "41.7%"},
      {"smiles": "O=S(=O)(NCCCNc1nccc(-c2c(-c3cccc(F)c3)nc3occn23)n1)c1ccc(F)cc1", "growth": "55.5%"},
      {"smiles": "Cn1cc(-c2ccc(-c3cn(C)c4ccc(Cl)cc34)[nH]2)c2cc(Cl)ccc21", "growth": "-18.9% (active)"},
      {"smiles": "S=C(c1ccc2c(c1)OCO2)N1CCN(c2cccc(Cl)c2)CC1", "growth": "71.7%"},
      {"smiles": "O=C(O)c1ccc(-c2ccc(/C=N/Nc3nc(Nc4ccccc4)nc(N4CCCCC4)n3)o2)cc1", "growth": "68.5%"},
      {"smiles": "COc1cccc(Nc2ncnc3cc(NC(=O)CCl)ccc23)c1", "growth": "-45.3% (active)"},
      {"smiles": "COc1ccc(-c2n[nH]c(=O)c3nc(NC(=S)Nc4ccc(Oc5ccccc5)cc4)sc23)cc1", "growth": "98.6%"},
      {"smiles": "COc1ccc(C(=O)N2c3ccccc3Sc3ccccc32)c(C(F)(F)F)c1", "growth": "47%"},
      {"smiles": "C#CCNC(=O)[C@]1(C)CCC[C@@]2(C)[C@H]1CC=C1C=C(C(C)C)CC[C@@H]12", "growth": "95.9%"},
      {"smiles": "O=C(CCCCCNC(=O)c1cc(=O)c(O)co1)Nc1ccccc1", "growth": "105%"},
      {"smiles": "CNC1=CC(=O)c2c(C(=O)OC)c(C)[n+]([O-])c(C)c2C1=O", "growth": "70.7%"},
      {"smiles": "O=C1/C(=C\\c2ccccn2)c2ccccc2N1c1c(Cl)cccc1Cl", "growth": "48.8%"},
      {"smiles": "COc1cc(OC)cc(-c2ccc(-c3ccc(C(=N)N)o3)o2)c1", "growth": "88.1%"},
      {"smiles": "C#CCOc1cccc(-c2ncnc3cc(NC(=O)C=C)ccc23)c1", "growth": "46.7%"},
      {"smiles": "COc1ccc(-c2nn(-c3ccccc3)cc2/C=C/C(=O)NNC(=O)Nc2ccc(C)cc2)cc1", "growth": "102%"},
      {"smiles": "C/C(Cc1ccc(Cl)cc1)=C(\\c1ccc(OCCCN(C)C)cc1)c1ccc(OC(=O)Cc2ccccc2)cc1", "growth": "100%"},
      {"smiles": "CCOC(=O)C(=CNc1cnc(Nc2ccc(N3CCOCC3)cc2)nc1Oc1ccc(OC)cc1)C(=O)OCC", "growth": "91.8%"}
    ]}
  ]
}
